Laboratory results from PubChem BioAssay AID540259 (Broad Institute, 2011).
Entries with a potency or affinity are not part of this list. Active and inactive are the calls of the source.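 The calls were made as follows: active = cell killing, meaning signal decrease, with fitted half-maximal dose at or below ten times the top valid tested dose; inconclusive = poor fit, or flat curve with 30 to 70% signal loss; inactive = the rest.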

experiment: HeLa cell cytotoxicity, dose response, cytotoxicity control for MITF activator project, CellTiter-Glo luminescence, cherry-pick samples (AID 540259); details: HeLa viability, CellTiter-Glo ATP luminescence, 24 h; series mostly up to 35 µM

Row | Structure (SMILES) | outcome
1 | C=CCc1c(C)nc(-c2ccccc2)nc1N/N=C/c1ccncc1 | inactive
2 | CC(C)(C)C(=O)c1sc(Nc2ccccc2)nc1N | inactive
3 | CC(=O)c1cccc(OCc2cc(C(=O)N(C)Cc3cnccn3)no2)c1 | inactive
4 | COc1ccc2cc(C(N)=O)c(=Nc3ccccc3)oc2c1 | inactive
5 | COc1ccc2oc(=O)c(C(=O)N3CCN(c4ccccc4C)CC3)cc2c1 | inactive
6 | Nc1ccc(-c2nc3ncccc3o2)c(O)c1 | inactive
7 | O=C(Nc1ccccc1)N1CCC(c2ccccc2)C1 (configuration not stated) | inactive
8 | FC(F)(F)c1ccnc(Oc2ccc(C3=NCCS3)cc2)c1 | inactive
9 | COc1ccc(NC(=O)C2Cc3ccccc3O/C2=N\O)cc1 (configuration not stated) | inactive
10 | COc1ccc(NC(=O)c2ccc3c(c2)OCO3)cc1Cl | inactive
11 | Cc1nc(SCc2ccccc2)nc2c1CCC2 | inactive
12 | COc1ccc(-c2nn(-c3ccccc3)cc2C#N)cc1 | inactive
13 | CC(C)(C)c1ccc(C(=O)Nc2ccc(F)cc2)s1 | inactive
14 | Clc1ccc(C#Cc2cccnc2)cc1 | inactive
15 | Oc1cccc(-c2nc3ccc4ccccc4c3c3c2CCC3)c1 | inactive
16 | Cc1ccc(N2C(=O)S/C(=C/c3cn(C)c4ccccc34)C2=O)cc1 | inactive
17 | COc1ccc(Nc2nc(N)c3ccccc3n2)c(OC)c1 | inactive
18 | CC(=O)c1cnc2c(-c3cccc(Br)c3)cnn2c1C | inactive
19 | O=C(Nc1ccc(F)cc1Cl)c1ccc2c(=O)n3c(nc2c1)CCC3 | inactive

Row | Structure (SMILES) | outcome
20 | O=C(c1nnc(-c2ccc(Cl)cc2)o1)C1CCCC1 | inactive
21 | CC(C)(C)N1C(=O)c2ccc(C(=O)Nc3nccs3)cc2C1=O | inactive
22 | O=C(CCCc1ccccc1)c1ccccc1 | inactive
23 | CCN(CC)C(=O)c1cc(-c2ccc(Br)cc2)on1 | inactive
24 | COc1ccc(-c2csc(N(C)C(=O)c3cccs3)n2)cc1 | inactive
25 | CC(C)c1ccc(NC(=O)Cn2ncc3ccccc32)cc1 | inactive
26 | O=C(Nc1ccc2c(c1)OCO2)c1cc(-c2ccccc2Cl)on1 | inactive
27 | Cc1ccc2c(CN3CCC(C)CC3)cc(=O)oc2c1C | inactive
28 | COc1ccc(/C=N/Nc2snc(SC)c2C#N)cc1OC | inactive
29 | CC1CCc2sc(C(=O)Nc3ccc(C(N)=O)cc3)cc2C1 (configuration not stated) | inactive
30 | CN(c1ccccc1)c1nc2ccsc2c(=O)s1 | inactive
31 | Fc1cc(Br)ccc1COc1ccc(-c2nnco2)cc1 | inactive
32 | Cc1ccc(CSc2ccc(-c3cccs3)nn2)cc1 | inactive
33 | COc1ccc(C(=O)NCCn2ccc3ccccc32)cc1 | inactive
34 | O=C(OCc1csc(-c2ccccc2)n1)c1ccc(O)cc1 | inactive
35 | COc1ccc(-c2ccc3oc(-c4ccsc4)cc(=O)c3c2)cn1 | inactive
36 | c1cncc(-c2nc3ccccc3s2)c1 | inactive
37 | Nc1nc(CSc2ccccn2)nc(Nc2ccccc2)n1 | inactive
